Laboratory results reported in PubChem BioAssay (NCATS).
Inconclusive results are not listed. Unmarked numbers belong to inactive results. The source made the active and inactive calls. Calls follow the shape of the dose curve; as a rule, active = well fitted inhibition curve with a large enough effect; inconclusive = small, poorly fitted or top-dose-only effect; inactive = flat fitted curve, though single readings scatter.

Target: Calcium and integrin-binding protein 1 (Homo sapiens) (UniProt Q99828)
Sequence (Q99828 whole entry, looked up): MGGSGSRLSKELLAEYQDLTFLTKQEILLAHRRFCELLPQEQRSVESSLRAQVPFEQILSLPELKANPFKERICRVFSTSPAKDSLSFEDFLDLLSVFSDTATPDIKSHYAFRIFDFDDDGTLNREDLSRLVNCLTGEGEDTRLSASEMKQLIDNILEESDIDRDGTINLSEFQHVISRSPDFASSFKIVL
Assay: Primary qHTS for Identification of Calcium Integrin Binding Protein 1 (CIB1) Competitor (AID 1508620); also: top concentration of the series differs between compounds
Settings: CIB1-GST / FITC-alphaIIb peptide fluorescence polarization; series mostly up to 114 µM; activity change, negative = inhibition: at the top concentration
Procedure, shortened: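 Fluorescence polarization competition: GST-tagged CIB1 (1 uM final) preincubated with compound 15 min at room temperature, then FITC-labelled alphaIIb peptide (100 nM final) added. After 15 min at room temperature, polarization read at Ex 480/Em 540.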
% is scaled to controls: 0 for no effect and ±100 for the full control effect.

In order of falling “activity change, negative = inhibition” value:
1. Oc1ccc(CNc2cccc(F)c2)c2cccnc12  13.5%
2. CC1(C)CC2CC(C)(CN2S(=O)(=O)c2ccc(C(=O)Nc3ccc(Cl)cc3)cc2)C1 (centres undefined)  8.09%
3. O=C(Nc1ccc(F)c(C(F)(F)F)c1)Nc1cccc(-c2ccncc2)n1  6.89%
4. O=C(Nc1ccc(-c2nc3ccccc3[nH]2)cc1)c1ccc(C(F)(F)F)cc1  5.85%
5. CC(C)N1Cc2ccc(Nc3nn4c(=O)c5ccccc5nc4s3)cc2C1  4.83%
6. N#Cc1nc(Nc2cc(F)cc(F)c2)c2ncn(CCO)c2n1  4.55%
7. FC(F)(F)c1ccccc1-c1nc(NCc2ccc(-c3ccc(Cl)cc3)cc2)c2ccccc2n1  4.41%
8. C[C@H](N)C(=O)Nc1cccc(-c2nn3c(=O)cc(N4CCNCC4)nc3s2)c1  4.28%
9. COC(=O)c1ccc(Cn2ncc3c4sc(C)cc4n(C)c3c2=O)cc1  2.73%
10. O=C1CCc2cc(S(=O)(=O)Nc3cccc(-c4ccccc4)c3)ccc2N1  2.35%
11. COc1ccc(OC)c(NC(=O)C(OC(=O)CNC(=O)c2ccccc2)c2ccccc2)c1 (centres undefined)  2.26%
12. Cc1ccc(CNc2ccc(N3CCN(C(=O)OC(C)(C)C)CC3=O)cc2)cc1  1.92%
13. Cn1c2cc(Br)sc2c2cnn(Cc3c(F)cccc3F)c(=O)c21  1.55%
14. CC(=O)N1CCN(c2ccc(NCc3ccc(-c4cccc(Cl)c4)o3)cc2)CC1  1.47%
15. Oc1cc(NCc2ccc(F)cc2)cc2cccnc12  1.19%
16. CC(=O)Nc1sc2c(c1C(=O)O)CCNC2  1.07%
17. CCOc1ccc(CCNC(=O)c2ccc3[nH]ccc3c2)cc1OCC  0.152%
18. S=C(NCCCN(Cc1ccc(Cl)c(Cl)c1)c1ccc(Br)cn1)NCCc1cnc[nH]1  0.0503%
19. CC(C)CC(OC(=O)CNC(=O)c1ccccc1)C(=O)Nc1cc(C(F)(F)F)ccc1Cl (centres undefined)  0.0086%
20. O=[S+]([O-])(Nc1ccc(-c2ccccc2)cc1)c1ccc(NCc2ccc(Cl)cc2O)cc1  -0.284%
21. NC(=O)c1cccc(C[C@H](C(=O)O)N2C(=O)c3ccc(C(=O)O)cc3C2=O)c1  -0.299%
22. COc1cccc(-c2no[n+]([O-])c2C#N)c1  -0.338%
23. Cc1ccnc(NC(=S)N2CC3CN(c4ncc(C(F)(F)F)cc4Cl)CC3C2)c1 (centres undefined)  -0.566%
24. Cc1cccc(CNc2ccnc(-c3cccc(C(F)(F)F)c3)n2)c1  -0.588%
25. c1ccc(CNc2nc(-c3cccs3)nc3ccccc23)cc1  -1.12%
26. O=C(OCC#CCSc1nnc(-c2cccc3ccccc23)o1)c1ccc(F)nc1  -1.26%
27. Nc1ccc(NC(=O)Nc2nnc(-c3ccncc3)s2)cc1C(F)(F)F  -1.31%
28. CC(C)c1ccccc1-c1nc2c(c(NCc3ccc(-c4cccnc4)cc3)n1)CCNC2  -1.69%
29. COc1ccc(C2=Nn3c(nnc3-c3ccc(OC)cc3OC)SC2)cc1  -1.79%
30. O=C(Nc1ccc(Cl)c(Cl)c1)Nc1ncc(-c2ccncc2)s1  -2.01%
31. O=S(=O)(Nc1cccc2cccnc12)c1ccc(Br)cc1  -3.33%
32. NC(=O)c1c(NC(=O)C2CCCO2)sc2c1CCCC2 (centres undefined)  -5.74%
33. Cc1ccccc1N(C)C1=N[S+](=O)([O-])c2ccccc21  -6.57%
34. Cc1cc(C)nc(NC(=S)N2CCN(c3ccc(NS(C)(=O)=O)nn3)CC2)c1  -7.36%
35. CC(=O)NC(c1cc(Cl)c2cccnc2c1O)C(C)C (centres undefined)  -13%
36. O=C(/C=C/c1c(F)c(F)c(F)c(F)c1F)Nc1cccc([S+](=O)([O-])Nc2ccccc2F)c1  -15%
37. O=[S+]([O-])(Nc1ccc(N2CCNCC2)cc1)c1ccc(NCc2cccc(Cl)c2O)cc1  -17.2%

With `Cc1cccc2oc(NC3=NC(c4[nH]ncc4Cl)C4=C(CCCC4=O)N3)nc12` (centres undefined) the Potency was “inactive”.

For `Cc1cc(C)n2ncc(C(=O)Nc3cccc(C#N)c3)c2n1`, the “activity change, negative = inhibition” value was -2.37% [at 30.2 µM].
